Data on six compounds can be found in PubChem BioAssay (EPA / NIEHS).

Read-out in test [1]: Interleukin-8 (IL8), CXCL8 (gene 3576)
The experiment in a line: BSK_CASM3C_IL8: BioMAP Diversity Plus: CASM3C Assay for Interleukin-8 (IL8) Biomarker Activity (AID 2283042).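 Also: IL-8 protein level quantified by ELISA.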 The note with it: primary human coronary artery smooth muscle cells; actives raise or lower the signal.

Read-out in test [2]: Human Leukocyte Antigen - DR isotype (HLADR), HLA-DRA (gene 3122)
The experiment in a line: BSK_CASM3C_HLADR: BioMAP Diversity Plus: CASM3C Assay for Human Leukocyte Antigen - DR isotype (HLADR) Biomarker Activity (AID 2283043).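 Also: cell-surface HLA-DR protein level quantified by ELISA.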 Particulars: primary human coronary artery smooth muscle cells; actives raise or lower the signal.

Read-out in test [3]: Macrophage colony-stimulating factor (MCSF), CSF1 (gene 1435)
Kind of test: BSK_CASM3C_MCSF: BioMAP Diversity Plus: CASM3C Assay for Macrophage colony-stimulating factor (MCSF) Biomarker Activity (AID 2283044).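 Also: M-CSF protein amount quantified by ELISA after 24 h exposure.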 Particulars: primary human coronary artery smooth muscle cells; actives raise or lower the signal.

Read-out in test [4]: Low-density lipoprotein receptor (LDLR), LDLR (gene 3949)
Kind of test: BSK_CASM3C_LDLR: BioMAP Diversity Plus: CASM3C Assay for Low-density lipoprotein receptor (LDLR) Biomarker Activity (AID 2283045).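 Also: LDLR protein level on the cell surface quantified by ELISA.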 The note with it: primary human coronary artery smooth muscle cells; actives raise or lower the signal.

Read-out in test [5]: Monocyte Chemoattractant Protein-1 (MCP1), CCL2 (gene 6347)
Kind of test: BSK_CASM3C_MCP1: BioMAP Diversity Plus: CASM3C Assay for Monocyte Chemoattractant Protein-1 (MCP1) Biomarker Activity (AID 2283046).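 Also: MCP-1 level quantified by ELISA 24 h after dosing.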 Particulars: primary human coronary artery smooth muscle cells; actives raise or lower the signal.

A short description of test [6]: BSK_CASM3C_Proliferation: Cell Proliferation Assessment in the BioMAP Diversity Plus: CASM3C Assay (AID 2283047).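 Also: sulforhodamine B total protein stain as relative cell number at 560 nm; sub-confluent cells exposed 48 h before staining; fitted both ways against DMSO so gain or loss of cell number.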 The note with it: primary human coronary artery smooth muscle cells.
Read-out in test [7]: Monokine induced gamma interferon (MIG), CXCL9 (gene 4283)
The experiment in a line: BSK_CASM3C_MIG: BioMAP Diversity Plus: CASM3C Assay for Monokine induced gamma interferon (MIG) Biomarker Activity (AID 2283048).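 Also: MIG protein level measured by ELISA.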 Particulars: primary human coronary artery smooth muscle cells; actives raise or lower the signal.

Read-out in test [8]: serum amyloid A (SAA), SAA1 (gene 6288)
The experiment in a line: BSK_CASM3C_SAA: BioMAP Diversity Plus: CASM3C Assay for serum amyloid A (SAA) Biomarker Activity (AID 2283049).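 Also: SAA protein level quantified by ELISA.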 The note with it: primary human coronary artery smooth muscle cells; actives raise or lower the signal.

Test [9] in a line: BSK_CASM3C_SRB: Viability Assessment in the BioMAP Diversity Plus: CASM3C Assay (AID 2283050).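 Also: cells exposed to compound for 24 h.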 Particulars: primary human coronary artery smooth muscle cells.
Read-out in test [10]: Thrombomodulin, THBD (gene 7056)
The experiment in a line: BSK_CASM3C_Thrombomodulin: BioMAP Diversity Plus: CASM3C Assay for Thrombomodulin Biomarker Activity (AID 2283051).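 Also: thrombomodulin protein level measured by ELISA 24 h after dosing.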 Particulars: primary human coronary artery smooth muscle cells; actives raise or lower the signal.

Read-out in test [11]: Tissue Factor, F3 (gene 2152)
The experiment in a line: BSK_CASM3C_TissueFactor: BioMAP Diversity Plus: CASM3C Assay for Tissue Factor Biomarker Activity (AID 2283052).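 Also: cell surface tissue factor protein level read by ELISA.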 Particulars: primary human coronary artery smooth muscle cells; actives raise or lower the signal.

Read-out in test [12]: Interferon-gamma inducible Protein 10 (IP10), CXCL10 (gene 3627)
The experiment in a line: BSK_hDFCGF_IP10: BioMAP Diversity Plus: hDFCGF Assay for Interferon-gamma inducible Protein 10 (IP10) Biomarker Activity (AID 2283053). Particulars: primary human foreskin fibroblasts; actives raise or lower the signal. In a few lines:
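Primary human foreskin fibroblasts exposed to chemicals for 24 h. IP-10 measured by ELISA; changes fitted bidirectionally against DMSO baseline.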

Read-out in test [13]: Urokinase-type plasminogen activator receptor (uPAR), PLAUR (gene 5329)
Kind of test: BSK_CASM3C_uPAR: BioMAP Diversity Plus: CASM3C Assay for Urokinase-type plasminogen activator receptor (uPAR) Biomarker Activity (AID 2283054).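 Also: cell-surface uPAR protein level quantified by ELISA.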 Particulars: primary human coronary artery smooth muscle cells; actives raise or lower the signal.

Read-out in test [14]: Vascular cell adhesion molecule 1 (VCAM1), VCAM1 (gene 7412)
The experiment in a line: BSK_CASM3C_VCAM1: BioMAP Diversity Plus: CASM3C Assay for Vascular cell adhesion molecule 1 (VCAM1) Biomarker Activity (AID 2283055).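 Also: VCAM-1 protein level quantified by ELISA on the cells.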 Particulars: primary human coronary artery smooth muscle cells; actives raise or lower the signal.

Read-out in test [15]: Collagen III, COL3A1 (gene 1281)
Kind of test: BSK_hDFCGF_CollagenIII: BioMAP Diversity Plus: hDFCGF Assay for Collagen III Biomarker Activity (AID 2283056). Particulars: primary human foreskin fibroblasts; actives raise or lower the signal. In a few lines: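 hDFCGF primary human dermal fibroblasts; 24 h chemical exposure; collagen III by ELISA; bidirectional curve fit vs DMSO baseline (gain or loss of signal).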

Read-out in test [16]: Epidermal growth factor receptor (EGFR), EGFR (gene 1956)
The experiment in a line: BSK_hDFCGF_EGFR: BioMAP Diversity Plus: hDFCGF Assay for Epidermal growth factor receptor (EGFR) Biomarker Activity (AID 2283057). The note with it: primary human foreskin fibroblasts; actives raise or lower the signal. In a few lines: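 Primary human foreskin fibroblasts (hDFCGF system), sampled 24 h after dosing; EGFR quantified by ELISA. Bidirectional fit relative to DMSO baseline; SRB total-protein staining in parallel cultures for cytotoxicity.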

Read-out in test [17]: Interleukin-8 (IL8), CXCL8 (gene 3576)
Kind of test: BSK_hDFCGF_IL8: BioMAP Diversity Plus: hDFCGF Assay for Interleukin-8 (IL8) Biomarker Activity (AID 2283058). Particulars: primary human foreskin fibroblasts; actives raise or lower the signal. In a few lines:
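ELISA read-out of IL-8 from primary human foreskin fibroblast cultures taken 24 h after dosing; values are bidirectional fits relative to DMSO vehicle.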

Test [18] in a line: BSK_hDFCGF_Proliferation: Cell Proliferation Assessment in the BioMAP Diversity Plus: hDFCGF Assay (AID 2283059).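 Also: curves fitted for both rise and fall of signal versus DMSO baseline.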 The note with it: primary human foreskin fibroblasts. An outline of the steps: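 Sub-confluent human foreskin fibroblast cultures receive test chemical […]. Relative cell number is quantified by sulforhodamine B staining (0.1%, after 10% TCA fixation) at 560 nm, with bidirectional fitting referenced to DMSO.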

Read-out in test [19]: Macrophage colony-stimulating factor (MCSF), CSF1 (gene 1435)
Kind of test: BSK_hDFCGF_MCSF: BioMAP Diversity Plus: hDFCGF Assay for Macrophage colony-stimulating factor (MCSF) Biomarker Activity (AID 2283060). Particulars: primary human foreskin fibroblasts; actives raise or lower the signal. In a few lines:
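ELISA read-out of M-CSF in human dermal foreskin fibroblast cultures, 24 h after chemical dosing; gain or loss of signal fitted bidirectionally relative to DMSO baseline.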

Test [20] is described as follows: BSK_hDFCGF_SRB: Viability Assessment in the BioMAP Diversity Plus: hDFCGF Assay (AID 2283061).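 Also: cells exposed to compound for 24 h before the read.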 The note with it: primary human foreskin fibroblasts. An outline of the steps: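 Primary human foreskin fibroblasts; 24 h post-dose; fixed 10% TCA, stained 0.1% SRB, A560 read; total protein as overt cytotoxicity measure; curves fit bidirectionally vs DMSO control.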

By AC50 is commonly meant the concentration at which the activity in the assay is half-maximal.

Structures are written as SMILES. Active and inactive are the calls of the source. The calls were made as follows: active = hit-call score of the fitted dose curve at least 0.9, where 1 is the maximum; inactive = score below 0.9.

For `CC(C)CCCCCCOC(=O)CCCCC(=O)OCCCCCCC(C)C`, the outcome in [1], in [2], in test [3], in [4], in test [5] and in [6] was inactive. For the same compound, the outcome in test [7], in test [8], in test [9], in test [10], in [11] and in [12] was inactive. In addition, the result in [13], in test [14], in [15], in [16], in test [17] and in test [18] was inactive. Also, the outcome in test [19] was inactive.

As to `O=c1c(-c2ccc(O)cc2)coc2cc(O)ccc12`, the outcome in [1], in test [2], in test [3], in test [4], in test [5] and in test [6] was inactive. Besides, the outcome in test [7], in test [8], in test [9], in [10], in [11] and in [12] was inactive. In addition, the result in test [13], in test [14], in [15], in test [16], in test [18] and in test [19] was inactive.

On to `CCCOC(=O)c1ccc(O)cc1`, for which the result in test [1], in [2], in test [3], in test [4], in test [5] and in [6] was inactive. In addition, the outcome in [7], in test [8], in test [9], in [10], in test [11] and in test [12] was inactive. Moreover, the outcome in test [13], in test [14], in test [15], in test [16], in test [17] and in test [18] was inactive. In addition, the outcome in [19] and in test [20] was inactive.

On to `CC(C)(C)CC(C)(C)c1ccc(O)c(-n2nc3ccccc3n2)c1`, for which the result in [1], in [5], in test [7], in [9], in test [11] and in test [13] was inactive. Further, the result in test [14] and in [15] was inactive. Further, the concentration at half-maximal activity (AC50) in [2] is 15.7 µM (active); in [3], 28.8 µM (active); in test [4] it was 20 µM (active); in [6], 29.8 µM (active); in test [8], 32.4 µM (active); in test [10], 22.7 µM (active). Also, the AC50 in test [12] is 14.6 µM (active); in test [16] it was 14.2 µM (active); in test [18], 6.71 µM (active); in [19] it was 5.47 µM (active).

As for `CCCCCCCCOC(=O)CCCCCCCCC(=O)OCCCCCCCC`, the outcome in test [1], in test [2], in test [3], in test [4], in test [5] and in [6] was inactive. The outcome in test [7], in test [8], in test [9], in test [10], in test [11] and in [12] was inactive. Moreover, the outcome in test [13], in test [14], in test [15], in [16], in [17] and in test [18] was inactive. The outcome in test [19] and in test [20] was inactive.

As to `CCc1nn(C2CCCCC2)c2cc(C3(C#N)CCC(C(=O)O)CC3)ccc12` (stereo not given), the outcome in test [1], in test [8], in test [9], in test [10], in [11] and in [17] was inactive. In addition, the AC50 in test [2] is 4.52 µM (active); in [3] it was 0.657 µM (active); in [4] it was 1.47 µM (active); in test [5], 7.23 µM (active); in test [6], 4.09 µM (active); in [7], 13.1 µM (active). In addition, the AC50 in test [12] was 4.83 µM (active); in [13], 1.03 µM (active); in test [14], 5.03 µM (active); in test [15], 1.75 µM (active); in [16], 1.26 µM (active); in [18], 4.27 µM (active). Moreover, the AC50 is 5.16 µM (active) in test [19] and 4.51 µM (active) in test [20].
